From ChEMBL document CHEMBL4513216, “Probing the Open Global Health Chemical Diversity Library for Multistage-Active Starting Points for Next-Generation Antimalarials” (ACS Infect Dis, 2020)
Among all 69,000 compounds or so, about 8,600 (12%) showed an effect of 50% or more. For the sample, strong results were picked, then their nearest neighbours and some compounds at random.

These compounds were tested on Plasmodium berghei (assay: Screen against P. berghei liver stage (PbLuc), transformed with Luciferase, at 10uM). Conditions: tested at 10 uM.
Assay type: functional, HepG2

Row | Compound | INHIBITION [%]
1 | O=C(NC1CCCC1)NC1CCc2[nH]c(=O)ccc2C1 (centres undefined) | 34.9
2 | Cc1cc(N2CCC(C(=O)N(C)C)CC2)nc(-c2ccncc2)n1 | -148
3 | CC(c1ccccc1F)N(C(=O)CSCC(N)=O)C1CC1 (centres undefined) | 35.9
4 | O=C(CN1CCCC1c1nc2cc(F)ccc2[nH]1)NCc1ccccn1 (centres undefined) | 50.1
5 | CC(C)N(C(=O)Cn1cc(Cl)cn1)c1ccccc1 | 21.8
6 | CCC(=O)Nc1ccccc1Sc1nc(Br)nn1C | 3.31
7 | Cc1noc(Cl)c1CCC(=O)N1CCN(Cc2ccncc2)CC1 | 1.78
8 | CN1CCCC[C@@H]2[C@H]1[C@@H](c1ccccc1)CCN2C(=O)c1ccccn1 | 20.8
9 | COc1ccc(NC(=O)C(C)n2cncn2)cn1 (centres undefined) | -33.9
10 | Cc1cccc(Cc2cc(C)nc(C3CCCNC3)c2)c1 (centres undefined) | 54.5
11 | c1ccc(CO[C@H]2CN(c3ncccn3)C[C@@]23CCCO3)cc1 | -42.1
12 | O=C(NC1CCC1)C1=NOC2(CCN(Cc3ccccc3)C2)C1 (centres undefined) | 57.9
13 | COc1cccc(NC(=O)CCCc2nc(C(C)C)no2)c1 | 26.5
14 | O=C(N1CCC2(CC1)[C@H](O)C[C@@H]2O)C1(c2ccccc2F)CC1 | 25.9
15 | CNC(=O)c1sc2ncccc2c1C1CCN(C(=O)CCOC)C1 (centres undefined) | -7.525
16 | N[C@@H]1CCN(Cc2cccc(N3CCOCC3)c2)C[C@H]1O | 58.6
17 | CN(C)c1ccc(-c2cc(C(=O)O)cc(S(=O)(=O)NC3CC3)c2)cc1 | 84.9
18 | Cn1nc(C(=O)N2CCC(Oc3ccc(C#N)cn3)CC2)ccc1=O | 25.8
19 | Cc1cccc(CN2C[C@@H]3CN(C(=O)NC(C)C)C[C@@H]3C2=O)n1 | -31.9
20 | CCOc1ccc2[nH]c(=O)c(CN3CCC(N4CCCC4)CC3)cc2c1 | -1.54
21 | Cc1cnc(CNCc2cn(CCN3CCSCC3)nc2C)cn1 | 4.68
22 | COc1ccc2[nH]cc(-c3ccnc(N4CCC(C)CC4)n3)c2c1 | 36.7
23 | CCN(C(=O)Nc1nccs1)C(C)c1cccc(O)c1 (centres undefined) | 71.3

Row | Compound | INHIBITION [%]
24 | CCN(CC)C(=O)c1cccc(Cn2nc(C)cc2C)c1 | 10.5
25 | COc1cc(CNCCc2cnn(C)c2)cc2c1OCO2 | -3.75
26 | Cc1nccn1CCC1CCNCC1 | 39.6
27 | COCCNCc1cc2cc(C)cc(C)c2[nH]c1=O | 14.6
28 | Cn1ccnc1CN1CCc2c(COCC3CC3)nn(C)c2C1 | 38.5
29 | Cc1csc(CCNC(=O)NC(C)Cn2cccn2)n1 (centres undefined) | -7.31
30 | COc1cccc2c(=O)n(CCN3CCNCC3)cnc12 | -109
31 | CC(C)(C)c1n[nH]cc1CNC1CCC(C(F)(F)F)CC1 (centres undefined) | -32.6
32 | NC(=O)CNC1(c2ccc(Br)cc2)CCOCC1 | 19.4
33 | CN1CCC(C)(CNC(=O)c2ccc(SCc3cccnc3)cc2)CC1 | 34
34 | Cc1cccc(-c2nnn3c2COC(CNCc2nccs2)C3)c1 (centres undefined) | -10.2
35 | Fc1cccc(F)c1Cn1c(C2CCNCC2)cc2cccnc21 | 54.9
36 | COc1cccc2c1OCC(NC(=O)NCCC(N)=O)C2 (centres undefined) | 15.1
37 | Nc1nccc(N[C@H]2CN(CC(=O)NC3CCCCC3)C[C@@H]2C2CC2)n1 | 56.2
38 | COCCN1CCN(CCCS(=O)(=O)N(C)C)CC1C (centres undefined) | 66.7
39 | CCc1noc(CN(C)CC(c2cccs2)N2CCOCC2)n1 (centres undefined) | 60.5
40 | O=c1[nH]nc(CNCc2ccc(OC34CCCN(CC3)C4)cc2)[nH]1 (centres undefined) | 21.085
41 | Cc1ccccc1N1CCCN(c2ccncn2)CC1 | 80.7
42 | CCCNC(=O)CSCc1ccc(S(=O)(=O)N(C)C)o1 | 53.7
43 | COc1ccc(OC2CCN(C(=O)[C@@H](N)Cc3c[nH]cn3)CC2)cc1 | 23.3
44 | CC(C)CN1CCO[C@H]2CCN(c3cnccn3)CC[C@@H]21 | 16.6
45 | O=C(c1ccncc1F)N1CC[C@@H]2OC(COCC3CC3)CC[C@@H]21 (some centres undefined) | 14.5
46 | Fc1cnc(N2CCCC3(CN(Cc4cccs4)CCO3)C2)nc1 (centres undefined) | 32.5

Row | Compound | INHIBITION [%]
47 | CCS(=O)(=O)c1nnc([C@@H](N)Cc2ccccc2)o1 | 11.6
48 | Cn1cnc2c1C(COCC1CCOCC1)CN(Cc1ccccn1)C2 (centres undefined) | 36.9
49 | CCN1CCC2(CC1)CC(NC(=O)c1ccnnc1)c1ccccc12 (centres undefined) | -9.42
50 | Cc1[nH]c2nc(CNc3ccccc3Cl)nn2c(=O)c1C | -7.83
51 | CC(NS(C)(=O)=O)C(=O)N(C)Cc1csc(-c2cccs2)n1 (centres undefined) | -102
52 | COc1ccc2c(c1)CN(C)C(=O)CCN2CC(O)C(C)(C)C (centres undefined) | 17.7
53 | Cc1nc(C)n(C2CCCN(C(=O)CCCc3ccccn3)C2)n1 (centres undefined) | -11.9
54 | CC(C)(N)C(=O)N1CCCC(C(=O)c2ccc(C(C)(C)C)cc2)C1 (centres undefined) | 36.8
55 | CC(C)N(Cc1ccc(C#N)cc1)C(=O)NCCNc1ncccn1 | 55.1
56 | CN1CCCCC1CC(=O)Nc1ccc2ncn(C)c2c1 (centres undefined) | 9.41
57 | Cc1nc(CN(C)C2CCN(CCc3ccc4c(c3)CCO4)C2)no1 (centres undefined) | -8.11
58 | Cc1cnc(C(=O)N2CCC(C(=O)c3cc(F)ccc3F)CC2)cn1 | -121
59 | COc1ccccc1C1SCC(=O)Nc2c1c(=O)[nH]n2C1CCOCC1 (centres undefined) | 39.3
60 | Cc1ccc(S(=O)(=O)N(C)c2ccsc2C(=O)NCC(C)C)cc1 | 28.4
61 | COCCC(=O)NCC1COc2cc(OC)ccc2C1 (centres undefined) | 72.7
62 | CC(C)=CCN1CC2(CCN(C(=O)CCn3ccnc3C)CC2)CC1=O | 27.7
63 | CCN1CCN(CC(=O)N2CCOC(Cc3ccc(OC)cc3)C2)CC1 (centres undefined) | -42.1
64 | CCN(Cc1nc2c(cnn2C)c(=O)[nH]1)Cc1ccccc1Cl | -29.8
65 | OCCOc1cc(F)ccc1NCc1nc(-c2cccs2)no1 | 12.8
66 | COCCNC(=O)N1CCSC2(CCCCC2)C1 | 52.6
67 | CC(C)N(C)S(=O)(=O)c1ccc2c(c1)CCN(C(=O)c1cccnn1)C2 | 23.2
68 | Cc1ccccc1OCCn1cnc2oc(C)c(C(=O)O)c2c1=O | -16.3
69 | Cn1nnnc1SCC1Cc2ccccc2O1 (centres undefined) | 17.2
